Measured values published in PubChem BioAssay (Tox21).
Values joined by “and” are separate entries in the source; they are usually repeats but may differ in a detail not shown here. Equal entries are not always repeated. Inconclusive results are not listed. Where a call stands in place of a potency, no number is given. Where a structure was tested more than once in an assay, its records may differ in their call. Active and inactive are the calls of the source. Unless noted, the call rests on the fitted dose curve; in most records, active means well fitted curve in the direction sought with a large enough effect in the repeat runs; inconclusive means weak or mixed curves; inactive means no such curve, though single readings can be large; an effect the other way counts as inactive or inconclusive.

How the values were obtained:
[1] = biological target: Retinoic acid receptor RXR-alpha (Homo sapiens) (UniProt P19793); test: qHTS assay to identify small molecule agonists of the RXR signaling pathway (AID 1159527; calls by dose curve; further: nearly all actives have a fitted effect of over 35% in size)
In short: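 Compounds in DMSO were added to RXR-alpha-UAS-bla HEK 293T cells kept in 2% charcoal-stripped serum, and incubated 16 hr at 37 C with 5% CO2. Reporter signal came from a 2 hr B/G FRET substrate step.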

[2] = qHTS assay to identify small molecule agonists of the RXR signaling pathway - cell viability counter screen (AID 1159529);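 further: HEK 293T cells carrying an RXR-alpha UAS beta-lactamase reporter; series mostly up to about 77 µM; nearly all actives have a fitted effect of over 50% in size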
In short: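 Counter screen: CellTiter-Glo luminescence. Cells: RXR-alpha-UAS-bla HEK 293T. Medium: 2% charcoal-stripped FBS. Treatment: 16 h, 37 C. Reagent incubation: 30 min, RT.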

[3] = qHTS assay to identify small molecule antagonists of the retinoid acid receptor (RAR) signaling pathway - cell viability counter screen (AID 1159551); further: nearly all actives have a fitted effect of over 35% in size
In short: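 Viability of C3RL4 cells is quantified from ATP by luminescence after 6 h treatment at 37 C with compounds and 1 uM retinol.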

[4] = qHTS assay to identify small molecule antagonists of the estrogen related receptor (ERR) signaling pathway - cell viability counter screen (AID 1224818); further: series mostly up to about 46 µM
In short: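 Cytotoxicity check run alongside the ERR antagonist screen: cells exposed to test compounds 17.5 h at 37 C, viability taken as CellTiter-Fluor fluorescence intensity.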

[5] = qHTS assay to identify small molecule antagonists of the estrogen related receptor (ERR) signaling pathway from Tox21 library - cell viability counter screen (AID 1224834); further: nearly all actives have a fitted effect of over 30% in size
In short: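 In this quantitative HTS format, ERR cells receive compounds in DMSO and are incubated for 17.5 h at 37 C. Live-cell protease activity is then detected with CellTiter-Fluor.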

[6] = biological target: Luciferin 4-monooxygenase (Photinus pyralis) (UniProt P08659); test: qHTS assay to identify small molecule inhibitors of firefly luciferase (AID 1224835); further: nearly all actives have a fitted effect of over 25% in size; further: potency means the concentration at half of the fitted maximal effect; on activity change, negative = inhibition: series mostly up to about 120 µM
In short: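 Biochemical qHTS: compounds run as interplate titrations against purified firefly enzyme, with D-luciferin and ATP each at its KM concentration. Light output recorded by CCD imaging.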

[7] = qHTS assay to identify small molecule agonists of the constitutive androstane receptor (CAR) signaling pathway - cell viability counter screen (AID 1224836); further: series mostly up to about 92 µM; nearly all actives have a fitted effect of over 45% in size
In short: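 Double-stable HepG2 hepatoma cells (hCAR plus CYP2B6-2.2kb) are treated for 23 h at 37 C with test compounds in 15-point concentration series. PK11195 at 0.75 uM final is co-added. Cell viability is quantified by CellTiter-Fluor.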

[8] = qHTS assay to identify small molecule antagonists of the estrogen related receptor signaling pathway with the pleiotropic PPARgamma coactivator (PGC) from Tox21 10K library - cell viability counter screen (AID 1224840; active means well fitted cell-killing curve with a large enough effect in the repeat runs, not every such curve was filed as active; further: nearly all actives have a fitted effect of over 40% in size)
In short: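 Viability counter screen, PGC/ERR cells: 17.5 h compound exposure at 37 C, CellTiter-Fluor fluorescence endpoint.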

[9] = qHTS assay to identify small molecule agonists of the hypoxia (HIF-1) signaling pathway - cell viability counter screen (AID 1224844; calls by dose curve; further: nearly all actives have a fitted effect of over 50% in size)
In short: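 Same wells as the HIF-1 reporter screen; ME-180 cells carrying HRE-bla, 17 hr treatment at 37C; CellTiter-Glo luminescence read after 30 min at room temperature.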

[10] = qHTS assay to identify small molecule agonists of H2AX (AID 1224845; active means well fitted activation curve with a large enough effect in the signal ratio in the repeat runs, not every such curve was filed as active; the % refers to the signal ratio)
In short: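 Wild-type CHO-K1 cells, plated overnight, exposed 3hr at 37C to 15 concentrations (0.76% DMSO final). Lysed, then HTRF anti-pH2AX (S139) cryptate and anti-H2AX-d2 antibodies, 24 hr room temperature; 665/620 nm emission read.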

[11] = qHTS assay to identify small molecule antagonists of the retinoic acid receptor (RAR) signaling pathway (AID 1159552; further: nearly all actives have a fitted effect of over 50% in size)
In short: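 Antagonism of retinol-induced RARE reporter activity was measured in C3RL4 cells. Exposure to compounds and 1 uM final retinol lasted 6 hr at 37 C, with luminescence as endpoint.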

[12] = qHTS assay to identify small molecule antagonists of the constitutive androstane receptor (CAR) signaling pathway - cell viability counter screen (AID 1224837); further: series mostly up to about 92 µM; nearly all actives have a fitted effect of over 45% in size
In short: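 In quantitative HTS format, compounds at 15 concentrations were applied to HepG2 cells double-transfected with hCAR and CYP2B6-2.2kb under 50 nM CITCO stimulation; live-cell protease activity was read after 23 hr via CellTiter-Fluor.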

[13] = biological target: Nuclear receptor subfamily 1 group I member 3 (Homo sapiens) (UniProt Q14994); test: qHTS assay to identify small molecule agonists of the constitutive androstane receptor (CAR) signaling pathway (AID 1224839); further: nearly all actives have a fitted effect of over 15% in size; further: potency means the concentration at half of the fitted maximal effect;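 on activation: HepG2 cells stably carrying human CAR and a CYP2B6 luciferase reporter; series mostly up to about 92 µM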
In short: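 Readout: firefly luciferase luminescence via ONE-Glo. System: HepG2 double-stable for hCAR and CYP2B6-2.2kb. Conditions: 15-point compound titration, PK11195 at 0.75 uM final, 24 h incubation.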

[14] = biological target: Thyrotropin receptor (Homo sapiens) (UniProt P16473); test: qHTS assay to identify small molecule agonists of the thyroid stimulating hormone receptor (TSHR) signaling pathway (AID 1224843; calls by dose curve; further: nearly all actives have a fitted effect of over 45% in size)
In short: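 HEK293/TSHR, 800 cells/well; cpd 30 min RT; add cAMP-d2 + anti-cAMP-cryptate, 1 h RT; fluorescence read on plate reader. 15-pt titration, n=3.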

[15] = qHTS assay to identify small molecule agonists of the hypoxia (HIF-1) signaling pathway (AID 1224846; active means well fitted activation curve with a large enough effect in the signal ratio in the repeat runs, not every such curve was filed as active; the % refers to the signal ratio)
In short: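 In ME-180 cells bearing an HRE-bla construct, 17 h treatment with DMSO-dissolved compounds at 37C was followed by CCF4-AM loading to quantify reporter induction.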

[16] = qHTS assay to identify small molecule antagonists of the estrogen related receptor signaling pathway with the pleiotropic PPARgamma coactivator (PGC) from Tox21 10K library (AID 1224841; call rule not given here; further: series mostly up to about 92 µM; actives are mostly falling curves and most rising ones were filed inactive; nearly all actives have a fitted effect of over 50% in size)
In short: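 In the PGC/ERR line, DMSO solutions of test chemicals are pin-delivered to 2,000 cells/well six hours after dispensing. Following eighteen hours' incubation, One-Glo reagent is added and luminescence recorded.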

[17] = qHTS assay to identify small molecule agonists of the estrogen related receptor signaling pathway with the pleiotropic PPARgamma coactivator (PGC) from Tox21 10K library (AID 1224842); further: nearly all actives have a fitted effect of over 15% in size
In short: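 PGC/ERR reporter cell line, 2,000 cells per well, incubated 6 h at 37 C before 23 nL compound in DMSO was added. After 18 h at 37 C, One-Glo luminescence read following 30 min at room temperature.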

[18] = qHTS assay to identify small molecule agonists of the retinoic acid receptor (RAR) signaling pathway (AID 1159553)
In short: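 Compounds dissolved in DMSO were pinned onto C3RL4 cells seeded the previous day, and plates were held 6 hr at 37 C. RARE-driven luciferase output was then read by luminescence.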

[19] = qHTS assay to identify small molecule antagonists of the estrogen related receptor signaling pathway with the pleiotropic PPARgamma coactivator (PGC) cell viability counter screen (AID 1224822; further: series mostly up to about 46 µM)
In short: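 Viable cell signal (CellTiter-Fluor, 30 min, 37 C/5% CO2) was measured in PGC/ERR cells after a 17.5 h compound incubation.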

[20] = biological target: Nuclear receptor subfamily 1 group I member 3 (Homo sapiens) (UniProt Q14994); test: qHTS assay to identify small molecule antagonists of the constitutive androstane receptor (CAR) signaling pathway (AID 1224838); further: nearly all actives have a fitted effect of over 40% in size
In short: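 CITCO-stimulated (50 nM final) HepG2 cells stably transfected with hCAR and CYP2B6-2.2kb luciferase were exposed to compounds at 15 concentrations for 24 h at 37 C/5% CO2. A luciferase reagent was added and luminescence recorded after 30 min.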

Sequence of Luciferin 4-monooxygenase (Photinus pyralis) (P08659 whole entry, looked up): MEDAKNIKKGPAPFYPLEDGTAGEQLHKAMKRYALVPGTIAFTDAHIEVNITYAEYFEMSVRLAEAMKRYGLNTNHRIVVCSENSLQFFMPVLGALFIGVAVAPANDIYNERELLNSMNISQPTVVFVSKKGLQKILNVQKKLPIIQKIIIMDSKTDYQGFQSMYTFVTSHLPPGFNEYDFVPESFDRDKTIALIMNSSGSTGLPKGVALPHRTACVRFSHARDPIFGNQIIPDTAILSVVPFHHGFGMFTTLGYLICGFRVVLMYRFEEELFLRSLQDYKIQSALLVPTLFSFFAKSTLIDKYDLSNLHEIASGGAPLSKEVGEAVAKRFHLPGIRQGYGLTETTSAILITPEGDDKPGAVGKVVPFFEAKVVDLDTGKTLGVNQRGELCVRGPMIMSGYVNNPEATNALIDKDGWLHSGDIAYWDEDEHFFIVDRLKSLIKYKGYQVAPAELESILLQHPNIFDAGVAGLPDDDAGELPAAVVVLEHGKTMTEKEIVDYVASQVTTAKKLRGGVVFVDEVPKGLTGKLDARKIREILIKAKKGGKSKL
Sequence of Retinoic acid receptor RXR-alpha (Homo sapiens) (P19793 whole entry, looked up): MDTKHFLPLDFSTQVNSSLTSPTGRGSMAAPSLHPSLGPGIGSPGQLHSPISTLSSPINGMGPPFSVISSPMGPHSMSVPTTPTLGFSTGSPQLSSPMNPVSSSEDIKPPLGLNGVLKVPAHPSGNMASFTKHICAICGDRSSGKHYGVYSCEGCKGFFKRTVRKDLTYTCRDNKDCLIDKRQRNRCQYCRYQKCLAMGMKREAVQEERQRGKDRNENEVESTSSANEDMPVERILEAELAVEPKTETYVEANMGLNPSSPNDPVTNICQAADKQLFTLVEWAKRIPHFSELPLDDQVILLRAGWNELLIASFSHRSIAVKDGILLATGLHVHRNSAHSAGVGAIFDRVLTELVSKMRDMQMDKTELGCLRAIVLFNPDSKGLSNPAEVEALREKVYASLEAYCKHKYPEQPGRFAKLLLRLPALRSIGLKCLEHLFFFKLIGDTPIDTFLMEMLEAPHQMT
Sequence of Nuclear receptor subfamily 1 group I member 3 (Homo sapiens) (Q14994 whole entry, looked up): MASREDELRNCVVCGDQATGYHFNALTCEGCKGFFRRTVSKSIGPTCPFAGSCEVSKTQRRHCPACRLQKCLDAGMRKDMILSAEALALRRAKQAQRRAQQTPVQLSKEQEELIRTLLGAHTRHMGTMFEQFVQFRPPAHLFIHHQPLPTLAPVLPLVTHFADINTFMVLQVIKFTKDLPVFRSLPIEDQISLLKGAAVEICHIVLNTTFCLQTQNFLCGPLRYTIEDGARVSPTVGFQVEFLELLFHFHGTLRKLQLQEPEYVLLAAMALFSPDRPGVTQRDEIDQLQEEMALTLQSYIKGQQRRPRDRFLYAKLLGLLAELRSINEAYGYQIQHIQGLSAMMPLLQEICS
Sequence of Thyrotropin receptor (Homo sapiens) (P16473 whole entry, looked up): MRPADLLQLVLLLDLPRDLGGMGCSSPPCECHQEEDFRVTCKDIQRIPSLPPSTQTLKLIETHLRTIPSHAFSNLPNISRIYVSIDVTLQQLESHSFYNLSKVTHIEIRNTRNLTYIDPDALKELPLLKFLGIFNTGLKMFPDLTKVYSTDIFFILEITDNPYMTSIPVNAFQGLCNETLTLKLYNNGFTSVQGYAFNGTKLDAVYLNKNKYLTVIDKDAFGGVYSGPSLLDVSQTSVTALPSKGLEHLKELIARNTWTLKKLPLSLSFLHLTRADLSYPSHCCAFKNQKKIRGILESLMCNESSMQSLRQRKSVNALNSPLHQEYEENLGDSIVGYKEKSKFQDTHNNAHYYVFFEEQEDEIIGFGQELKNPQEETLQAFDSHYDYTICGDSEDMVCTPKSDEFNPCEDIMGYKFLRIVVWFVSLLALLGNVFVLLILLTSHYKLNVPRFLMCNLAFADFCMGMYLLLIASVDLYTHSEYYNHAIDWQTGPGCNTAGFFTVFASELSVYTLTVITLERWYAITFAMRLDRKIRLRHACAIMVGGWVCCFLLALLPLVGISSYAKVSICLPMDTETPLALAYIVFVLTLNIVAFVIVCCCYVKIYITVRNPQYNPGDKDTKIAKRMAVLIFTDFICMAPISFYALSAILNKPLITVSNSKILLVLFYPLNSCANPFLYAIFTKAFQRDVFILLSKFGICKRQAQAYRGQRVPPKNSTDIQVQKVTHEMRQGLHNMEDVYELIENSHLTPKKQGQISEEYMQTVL

CCN(CC)CCCC(C)Nc1ccnc2cc(Cl)ccc12 (stereo not given)
activation [1]: -0.146% [at 15.8 µM] (inactive)
activity change, negative = cytotoxicity [2]: -13.3% [at 6.97 µM] (inactive) and -18.7% [at 15.8 µM] (inactive)
activity change, negative = cytotoxicity [3]: 1.59% [at 8.39 µM] (inactive) and -1.6% [at 19 µM] (inactive)
outcome [4]: inactive
viability change, negative = cytotoxic [5]: -0.582% [at 8.39 µM] (inactive)
activity change, negative = inhibition [6]: -0.277% [at 10.5 µM] (inactive) and -0.0339% [at 23.6 µM] (inactive)
viability change, negative = cytotoxic [7]: -3.22% [at 8.39 µM] (inactive)
viability change, negative = cytotoxic [8]: -1.36% [at 8.39 µM] (inactive) and -20.9% [at 19 µM] (inactive)
activity change, negative = cytotoxicity [9]: -3.66% [at 15.8 µM] (inactive)
activation (H2AX phosphorylation) [10]: 3.5% [at 14 µM] (inactive) and -4.76% [at 31.6 µM] (inactive)

Cc1ccc(N(C)C)cc1
Potency [1]: inactive
Potency [2]: inactive
outcome [3]: inactive
Potency [11]: inactive
Potency [5]: inactive
Potency [6]: inactive
Potency [7]: inactive
Potency [12]: inactive
Potency [13]: inactive and 27.3 µM (active)
Potency [14]: inactive
Potency [9]: inactive
Potency [10]: inactive
outcome [15]: inactive

COCCCOc1ccnc(CS(=O)c2nc3ccccc3[nH]2)c1C (stereo not given)
Potency [1]: inactive
Potency [2]: inactive
outcome [3]: inactive
Potency [11]: inactive
Potency [5]: inactive
Potency [7]: inactive
Potency [12]: inactive
Potency [13]: 6.83 µM (active)
Potency [16]: inactive
outcome [17]: inactive
Potency [14]: inactive
Potency [9]: inactive
Potency [10]: inactive
outcome [15]: inactive

c1c[nH]cn1
Potency [2]: inactive
outcome [3]: inactive
Potency [11]: inactive
Potency [18]: inactive
Potency [5]: inactive
Potency [6]: inactive
Potency [7]: inactive
Potency [12]: inactive
Potency [8]: inactive
Potency [9]: inactive
Potency [10]: inactive
outcome [15]: inactive

CCN(CC)c1ccc(C(=O)c2ccccc2C(=O)O)c(O)c1
Potency [2]: inactive
outcome [3]: inactive
Potency [11]: inactive
Potency [5]: inactive
Potency [6]: 28.4 µM (active) and 25.2 µM (active)
Potency [7]: inactive
Potency [12]: inactive
Potency [13]: 61.3 µM (active) and 34.4 µM (active)
Potency [8]: inactive
Potency [14]: inactive
Potency [9]: inactive
Potency [10]: inactive

C[C@H]1C[C@H]2[C@@H]3CCC4=CC(=O)C=C[C@]4(C)[C@@]3(F)[C@@H](O)C[C@]2(C)[C@@]1(O)C(=O)CO
Potency [1]: inactive
Potency [2]: inactive
outcome [3]: inactive
Potency [5]: inactive
Potency [7]: inactive
Potency [12]: inactive
Potency [13]: inactive
Potency [8]: inactive
Potency [9]: inactive
Potency [10]: inactive

c1ccc(OCCOc2ccccc2)cc1
Potency [1]: inactive
Potency [2]: inactive
outcome [3]: inactive
Potency [5]: inactive
Potency [6]: 28.2 µM (active) and 35.6 µM (active)
Potency [7]: inactive
Potency [12]: inactive
Potency [14]: inactive
Potency [9]: inactive
Potency [10]: inactive
outcome [15]: inactive

OCCOCCN1CCN(C2=Nc3ccccc3Sc3ccccc32)CC1
Potency [2]: inactive
outcome [3]: inactive
Potency [11]: inactive
Potency [18]: inactive
Potency [5]: inactive
Potency [7]: inactive
Potency [12]: inactive
Potency [14]: inactive
Potency [9]: inactive
Potency [10]: inactive
outcome [15]: inactive

COc1cc(Cc2cnc(N)nc2N)cc(OC)c1OC
Potency [2]: inactive
outcome [3]: inactive
Potency [11]: inactive
outcome [4]: inactive
outcome [19]: inactive
Potency [5]: inactive
Potency [6]: inactive
Potency [7]: inactive
Potency [12]: inactive
Potency [8]: inactive
Potency [14]: inactive
Potency [9]: inactive
Potency [10]: inactive

OCCOCCOCCO
Potency [2]: inactive
outcome [3]: inactive
Potency [5]: inactive
Potency [6]: inactive
Potency [7]: inactive
Potency [12]: inactive
Potency [20]: inactive
Potency [13]: inactive
Potency [8]: inactive
Potency [16]: inactive
outcome [17]: inactive
Potency [14]: inactive
Potency [9]: inactive
Potency [10]: inactive
outcome [15]: inactive

ON=C1CCCCC1
Potency [2]: inactive
outcome [3]: inactive
Potency [11]: inactive
Potency [5]: inactive
Potency [6]: inactive
Potency [7]: inactive
Potency [12]: inactive
Potency [13]: inactive
Potency [16]: inactive
outcome [17]: inactive
Potency [14]: inactive
Potency [9]: inactive
Potency [10]: inactive
outcome [15]: inactive
